Compound activity: PubChem, National Center for Advancing Translational Sciences (NCATS)
The list is not random: actives were taken first. Their share in the collection is about 5.7%.
L3MBTL1 inh – qHTS Assay for the Inhibitors of L3MBTL1; Lethal(3)malignant brain tumor-like protein 1 (Homo sapiens), Q9Y468; AlphaScreen L3MBTL1–H3K9me1 peptide binding; Potency, µM (series often up to 57.1 µM), inactives show at the top dose activity, negative = inhibition, actives largely listed as inhibitors; 0.66% of 230,000 active; AID 485360, 2010; also: potency is read from the fitted curve at half-maximal effect; % is scaled to controls: 0 for no effect and ±100 for the full control effect; nearly all actives have a fitted effect of over 60% in size
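L3MBTL1 50 nM + b-AHA-H3(1-15)K9me1 75 nM, 30 min RT; compound added, 30 min RT; streptavidin donor/Ni-chelate acceptor beads 10 ug/mL each final, 30 min RT dark; AlphaScreen read.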
KDM4E inh – qHTS Assay for Inhibitors of Human Jumonji Domain Containing 2E (JMJD2E). Lysine-specific demethylase 4E (Homo sapiens), B2RXH2. JMJD2E catalytic domain, FDH-coupled NADH fluorescence (FDH is formaldehyde dehydrogenase). Potency, µM (titrated, usually from 57.1 µM), without a hit: at the top dose activity change, negative = inhibition, actives largely listed as inhibitors. 1.6% of 230,000 active; active = well fitted inhibition curve with a large enough effect, not every such curve was filed as active; inconclusive = small, poorly fitted or top-dose-only effect, or another doubt; inactive = no such curve, though single readings can be large or run the other way;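 also: potency is read from the fitted curve at half-maximal effect; 0% = wells with enzyme and -100% = buffer wells without enzyme; nearly all actives have a fitted effect of over 50% in size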
Target sequence (B2RXH2 1-337 limits assumed): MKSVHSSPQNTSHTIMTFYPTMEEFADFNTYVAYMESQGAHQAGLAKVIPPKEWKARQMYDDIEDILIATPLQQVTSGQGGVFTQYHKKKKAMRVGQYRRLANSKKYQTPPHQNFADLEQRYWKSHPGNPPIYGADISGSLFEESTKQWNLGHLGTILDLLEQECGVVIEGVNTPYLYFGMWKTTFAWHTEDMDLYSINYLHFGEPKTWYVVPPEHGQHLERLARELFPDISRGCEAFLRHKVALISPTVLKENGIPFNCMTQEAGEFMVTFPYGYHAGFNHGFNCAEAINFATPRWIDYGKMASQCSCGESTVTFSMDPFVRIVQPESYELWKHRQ
PI5P4Ka inh – qHTS for Inhibitors of phosphatidylinositol 5-phosphate 4-kinase (PI5P4K); max response, %; AID 652105, 2013; 1.2% of 330,000 active; PI5P4Kalpha enzyme, ADP-Glo luminescence, 60 min; active compounds read low; Phosphatidylinositol 5-phosphate 4-kinase type-2 alpha (Homo sapiens), P48426; active = max response of -50% or lower; inconclusive = between -30% and -50%; inactive = -30% or higher; also: value at the top dose of about 77 µM; % is scaled to controls: 0 for no effect and ±100 for the full control effect
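Luminescence from ADP-Glo served as readout of PI5P4Kalpha activity in a qHTS format. Reaction: enzyme, substrate, compound, ATP at 5 microM final, 60 min at RT.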
HP1b binding inh – HTS for Inhibitors of HP1-beta Chromodomain Interactions with Methylated Histone Tails; AID 540317, 2011; 0.56% of 390,000 active; Chromobox protein homolog 1 (Homo sapiens), P83916; AlphaScreen HP1-beta / biotin-H3K9me3 peptide binding; Potency, µM (top dose mostly 114 µM), for the others: at the highest dose activity change, negative = inhibition, actives largely listed as inhibitors; also: potency is read from the fitted curve at half-maximal effect; nearly all actives have a fitted effect of over 70% in size
Target sequence (P83916 whole entry, looked up): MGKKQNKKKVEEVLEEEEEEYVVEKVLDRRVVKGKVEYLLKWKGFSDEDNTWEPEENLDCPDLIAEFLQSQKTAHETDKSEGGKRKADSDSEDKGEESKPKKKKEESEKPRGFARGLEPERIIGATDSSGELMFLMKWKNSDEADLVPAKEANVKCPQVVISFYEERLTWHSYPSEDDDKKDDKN
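HP1-beta protein (50 nM final) preincubated 30 min at room temperature with biotinylated H3(1-18)K9me3 peptide (50 nM) in PBS pH 7.4, 0.01% Tween-20, then compound added for 30 min. AlphaScreen streptavidin donor/nickel chelate acceptor beads (10 ug/mL final), 30 min dark, luminescence read.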
BAZ2B block – qHTS Assay for Inhibitors of BAZ2B. 4.4% of 360,000 active. Potency, µM (top dose mostly 114 µM), inactives show at the top dose activity change, negative = inhibition, usual class: inhibitors. AlphaScreen BAZ2B-H3K14Ac peptide displacement. AID 504333, 2011. Bromodomain adjacent to zinc finger domain protein 2B (Homo sapiens), Q9UIF8; also: potency is read from the fitted curve at half-maximal effect; % is scaled to controls: 0 for no effect and ±100 for the full control effect; nearly all actives have a fitted effect of over 60% in size
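AlphaScreen displacement of biotin-H3(5-23)K14Ac peptide (50 nM final) from BAZ2B (50 nM final) in PBS pH 7.4, 0.01% Tween-20; complex preformed 30 min RT, then compounds (top 110 uM) 30 min RT, beads 20 min dark.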
JMJD2A Tudor – qHTS Assay for Inhibitors of JMJD2A-Tudor Domain | Lysine-specific demethylase 4A (Homo sapiens), O75164 | AlphaScreen JMJD2A-Tudor / H3K4me3 peptide binding | Potency, µM (series often up to 114 µM), inactives show at the top dose activity change, negative = inhibition, actives largely listed as inhibitors | 4.4% of 390,000 active | AID 504339, 2011; also: potency is read from the fitted curve at half-maximal effect; % is scaled to controls: 0 for no effect and ±100 for the full control effect; nearly all actives have a fitted effect of over 50% in size
Numbers without * were called inactive; ? = inconclusive; . = no result shown; [ ] = dose if it differs, or a comment. Unless noted, calls follow the shape of the dose curve; as a rule, active = well fitted inhibition curve with a large enough effect; inconclusive = small, poorly fitted or top-dose-only effect; inactive = no such curve, though single readings can be large or run the other way.

SMILES	L3MBTL1 inh	KDM4E inh	PI5P4Ka inh	HP1b binding inh	BAZ2B block	JMJD2A Tudor
Cc1ccc(Nc2c(-c3ccc(C)o3)nc3cnccn23)cc1	.	?	-10	?	?	40µM*
Cc1snc(SCC(=O)c2ccc([N+](=O)[O-])cc2)c1C#N	-7%	4.5µM*	-57*	?	14µM*	-11%[11.4 µM]
N#Cc1cc2nc(O)c(O)nc2cc1[N+](=O)[O-]	-8%	2%	-57*	-19%	6%	79µM*
CCOC(=O)c1ccc(-n2c(-c3ccco3)nc3ccccc3c2=O)cc1	-2%	-10%	-2	25%	-28%	-23%
CCc1nn(CC(=O)NC2CC2)c(=O)c2cc3c(OC)cccc3n12	.	.	.	0%	0%	-12%
Cc1ccc(F)c(C2C3C=CCC(c4ccccc4)C3C(=O)N2Cc2ccccc2)c1 (centres undefined)	.	.	.	5%	.	-12%
COc1ccc2[nH]c(C)c(CCNc3ccc(C(F)(F)F)cc3[N+](=O)[O-])c2c1	-24%	-3%	11	?	28µM*	22µM*
C=CCn1c(-c2cccc(OC)c2)n[nH]c1=S	0%	?	0	3%	7%	11µM*
CCOC(=O)/C=C/C(=O)OCC(=O)Nc1ccc(Cl)cn1	.	11%	-6	24%	3%	-13%
C=C1CCN(C(C)C(=O)OCc2cccc(C)c2)S(=O)(=O)c2ccccc21 (centres undefined)	.	.	.	90%	.	28%
CC(=Nc1ccc(O)cc1)c1sc2ccccc2c1O	-7%	?	2	0%	-35%	-10%
CCOc1cc(N2CCOCC2)c(OCC)cc1NC(=O)Cc1ccccc1	-11%	4%	-4	3%	?	-31%
Cc1ccc2c(c1)C(c1ccccc1)N(C(=O)c1ccc(S(=O)(=O)N3CCCC3)cc1)CC(=O)N2 (centres undefined)	.	.	.	11%	-9%	-27%
C=CCNC(=O)CSc1nc2sccc2c(=O)n1-c1ccccc1	.	.	-60*	6%	6%	-8%
CC(C)C[C@H](NC(=O)c1[nH]cnc1C(=O)N[C@@H](C)C(=O)OC(C)(C)C)C(=O)OC(C)(C)C	.	-4%	4	46%	9%	-18%
O=C(Nc1ccc2nc(-c3ccco3)c(-c3ccco3)nc2c1)N1CCCCCC1	3.5µM*	?	.	16µM*	11µM*	13µM*
CCS(=O)(=O)N1CCc2cc(C(=O)Nc3cc(OC)c(Cl)cc3OC)ccc21	.	.	.	27%	?	?
O=C(C1=C(O)C(=O)N(Cc2ccco2)C1c1cccc([N+](=O)[O-])c1)c1ccco1 (centres undefined)	.	.	-14	-13%	5%	50µM*
CN(CCOc1ccc(F)cc1)Cc1ccccc1	-2%	.	-12	?	50µM*	0.79µM*
CC(C)CC(=O)Nc1nc(=S)ss1	.	-12%	-53*	?	-36%	?
CC1(C)CC(N=C2C([N+](=O)[O-])=CC=C3C2=NC2(CCCCC2)N3O)CC(C)(C)N1	-28%	?	-1	-10%	-35%	-12%
N#CC1C(=O)NC(=O)C(C#N)C12CCCC2 (centres undefined)	.	.	-51*	.	.	.
Cc1cc(NCCCn2ccnc2)n2nc(C)c(-c3ccc(Cl)cc3)c2n1	.	5%	.	-10%	32µM*	?
NNc1cc(C(=O)O)ccc1Cl	-8%	-7%	14	?	?	25µM*
CSS(=O)(=O)c1cccc2cccnc12	-8%	2.5µM*	-91*	3%	14µM*	3.2µM*
SMILES	L3MBTL1 inh	KDM4E inh	PI5P4Ka inh	HP1b binding inh	BAZ2B block	JMJD2A Tudor
Cn1cccc1/C=N/N1CCN(c2ccccc2)CC1	?	?	-1	?	50µM*	-11%[11.4 µM]
N#Cc1nc(Nc2cccc(C(F)(F)F)c2)nc(NC2CCCC2)n1	.	.	.	.	.	-24%
Fc1ccccc1Cn1c(-c2ccccc2)nc2ccccc21	.	.	.	98%	106%	5%
CC(=O)c1c(C)[nH]c(C(=O)NC(C)c2ccccc2)c1C (centres undefined)	.	7%	-3	26%	-27%	-24%
Fc1ccc(N=Cc2ccc[nH]2)cc1	.	.	8	6%	4%	-13%
CN(C)c1ccc(NC(=O)COC(=O)c2cc(Cl)ccc2[N+](=O)[O-])cc1	?	-12%	3	50µM*	35µM*	25µM*
Cc1ccc(S(=O)(=O)NNC(=O)Cc2cccn2C)cc1	-8%	?	-4	40%	?	3%
O=C1Nc2ccccc2C1=Nc1ccc2[nH]c3ccccc3c2c1	.	.	-1	?	.	35µM*
OCCN(Cc1ccccc1)Cc1ccccc1O	-1%	?	0	79µM*	56µM*	?
CCOC(=O)c1c2c(n(-c3ccc(OC)cc3)c1C)C(=O)C(=O)c1ccccc1-2	.	.	-12	?	.	18µM*
CCCCN1CC(=O)N2[C@H]3c4ccc(OC)cc4OC[C@@H]3[C@H](C(=O)OCC)[C@]2(C)C1=O	5%	.	5	33%	4%	-11%
CSc1nc(=S)c2[nH]c(=S)[nH]c2[nH]1	-2%	11µM*	-87*	20µM*	79µM*	25µM*
O=c1c2cc(-c3ccccc3)sc2nc2n1CCC2	-4%	35µM*	.	.	-8%	.
Cc1ccccc1NC(=O)C(Cc1ccccc1)N1Cc2ccccc2C1=O (centres undefined)	.	.	.	14%	-5%	-11%
Cc1cc(/C=C(/C#N)c2nc3ccccc3[nH]2)c(C)n1-c1ccccc1C(=O)O	.	-6%	-23	-15%	50µM*	-35%
CCC(NC(C)C)C(O)c1ccc(O)c2[nH]c(=O)ccc12 (centres undefined)	0%	?	-13	26%	-5%	?
Cc1ccc(NC(=O)C(=O)NCCCN2CCCC2=O)cc1	9%	.	6	20%	-9%	-7%
Cc1ccc2c(=O)c(C(=O)c3ccc(F)cc3)cn(CC(=O)NCc3ccco3)c2n1	.	.	?	-3%	50µM*	?
COc1cc2c(cc1NCc1ccccn1)oc1ccccc12	-12%	?	3	?	45µM*	45µM*
COc1cc(C(=O)N2CCN(S(=O)(=O)c3cccs3)CC2)cc(OC)c1C	-15%	1%	-3	32%	50µM*	79µM*
